Assay [1] addresses T1, Serine/threonine-protein kinase 17A (Homo sapiens) (UniProt Q9UEE5).
T1 sequence (whole entry): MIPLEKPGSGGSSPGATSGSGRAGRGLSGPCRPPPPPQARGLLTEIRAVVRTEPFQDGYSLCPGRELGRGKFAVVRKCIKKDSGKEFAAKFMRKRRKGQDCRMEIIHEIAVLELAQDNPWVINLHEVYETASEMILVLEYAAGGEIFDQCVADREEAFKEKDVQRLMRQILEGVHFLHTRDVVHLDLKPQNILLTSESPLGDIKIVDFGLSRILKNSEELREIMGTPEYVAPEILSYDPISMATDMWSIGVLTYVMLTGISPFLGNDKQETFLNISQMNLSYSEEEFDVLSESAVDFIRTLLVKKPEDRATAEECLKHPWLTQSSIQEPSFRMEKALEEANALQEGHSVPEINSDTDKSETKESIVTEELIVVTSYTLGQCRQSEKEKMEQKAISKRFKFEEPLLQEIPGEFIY
Conditions: at 10 µM.

The target of assay [2] is T2, Dual specificity tyrosine-phosphorylation-regulated kinase 2 (Homo sapiens) (UniProt Q92630).
T2 sequence (whole entry): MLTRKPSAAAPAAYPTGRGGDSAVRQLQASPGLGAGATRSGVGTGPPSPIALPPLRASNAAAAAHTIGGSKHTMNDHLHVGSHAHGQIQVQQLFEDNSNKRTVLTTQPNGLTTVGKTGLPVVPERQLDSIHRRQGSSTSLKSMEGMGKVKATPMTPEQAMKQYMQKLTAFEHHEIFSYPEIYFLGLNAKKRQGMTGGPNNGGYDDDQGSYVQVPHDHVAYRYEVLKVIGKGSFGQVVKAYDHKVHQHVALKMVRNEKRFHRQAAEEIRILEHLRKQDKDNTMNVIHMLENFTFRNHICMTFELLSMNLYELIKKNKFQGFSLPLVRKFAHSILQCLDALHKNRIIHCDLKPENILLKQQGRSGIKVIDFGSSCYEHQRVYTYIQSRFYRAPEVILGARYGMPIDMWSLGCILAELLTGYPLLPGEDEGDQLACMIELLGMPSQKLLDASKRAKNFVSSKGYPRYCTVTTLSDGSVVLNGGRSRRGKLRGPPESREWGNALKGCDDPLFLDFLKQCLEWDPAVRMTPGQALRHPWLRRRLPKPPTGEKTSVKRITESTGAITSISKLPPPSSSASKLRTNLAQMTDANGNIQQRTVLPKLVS
Conditions: at 1 µM.

Assay [3] addresses T2, Dual specificity tyrosine-phosphorylation-regulated kinase 2 (Homo sapiens). Conditions: at 10 µM.
The target in assay [4] is T3, Ephrin type-A receptor 1 (Homo sapiens) (UniProt P21709).
T3 sequence (whole entry): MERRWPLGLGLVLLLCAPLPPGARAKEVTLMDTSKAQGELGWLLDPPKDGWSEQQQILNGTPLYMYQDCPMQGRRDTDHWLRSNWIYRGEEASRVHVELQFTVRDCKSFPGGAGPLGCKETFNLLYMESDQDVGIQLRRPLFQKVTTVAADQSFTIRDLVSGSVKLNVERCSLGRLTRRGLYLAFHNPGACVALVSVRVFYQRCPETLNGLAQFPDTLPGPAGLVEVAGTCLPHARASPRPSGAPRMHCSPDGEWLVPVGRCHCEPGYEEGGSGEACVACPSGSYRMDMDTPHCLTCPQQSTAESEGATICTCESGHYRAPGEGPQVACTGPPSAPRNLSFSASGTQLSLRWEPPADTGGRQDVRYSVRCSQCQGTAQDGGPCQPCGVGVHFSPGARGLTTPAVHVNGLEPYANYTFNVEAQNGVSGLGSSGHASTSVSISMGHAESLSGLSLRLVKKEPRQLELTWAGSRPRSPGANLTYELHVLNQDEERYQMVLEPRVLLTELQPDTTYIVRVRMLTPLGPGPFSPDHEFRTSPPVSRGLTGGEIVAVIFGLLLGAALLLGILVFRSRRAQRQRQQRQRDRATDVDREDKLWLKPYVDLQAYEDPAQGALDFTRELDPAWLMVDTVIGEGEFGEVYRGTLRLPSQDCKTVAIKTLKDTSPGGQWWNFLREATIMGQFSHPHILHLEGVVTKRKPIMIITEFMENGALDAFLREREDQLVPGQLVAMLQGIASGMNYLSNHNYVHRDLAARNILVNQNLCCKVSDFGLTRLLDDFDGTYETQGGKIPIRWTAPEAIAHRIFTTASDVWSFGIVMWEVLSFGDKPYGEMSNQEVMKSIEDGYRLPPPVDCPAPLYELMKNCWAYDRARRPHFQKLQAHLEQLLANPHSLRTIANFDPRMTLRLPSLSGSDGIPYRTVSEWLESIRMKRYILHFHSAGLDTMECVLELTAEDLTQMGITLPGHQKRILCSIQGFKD
As to conditions: at 1 µM.

Assay [5] deals with T3, Ephrin type-A receptor 1 (Homo sapiens). As to conditions: at 10 µM.
In assay [6] the target is Ephrin type-A receptor 2 (Homo sapiens) (UniProt P29317). As to conditions: at 1 µM.
Sequence of Ephrin type-A receptor 2 (Homo sapiens) (P29317 whole entry): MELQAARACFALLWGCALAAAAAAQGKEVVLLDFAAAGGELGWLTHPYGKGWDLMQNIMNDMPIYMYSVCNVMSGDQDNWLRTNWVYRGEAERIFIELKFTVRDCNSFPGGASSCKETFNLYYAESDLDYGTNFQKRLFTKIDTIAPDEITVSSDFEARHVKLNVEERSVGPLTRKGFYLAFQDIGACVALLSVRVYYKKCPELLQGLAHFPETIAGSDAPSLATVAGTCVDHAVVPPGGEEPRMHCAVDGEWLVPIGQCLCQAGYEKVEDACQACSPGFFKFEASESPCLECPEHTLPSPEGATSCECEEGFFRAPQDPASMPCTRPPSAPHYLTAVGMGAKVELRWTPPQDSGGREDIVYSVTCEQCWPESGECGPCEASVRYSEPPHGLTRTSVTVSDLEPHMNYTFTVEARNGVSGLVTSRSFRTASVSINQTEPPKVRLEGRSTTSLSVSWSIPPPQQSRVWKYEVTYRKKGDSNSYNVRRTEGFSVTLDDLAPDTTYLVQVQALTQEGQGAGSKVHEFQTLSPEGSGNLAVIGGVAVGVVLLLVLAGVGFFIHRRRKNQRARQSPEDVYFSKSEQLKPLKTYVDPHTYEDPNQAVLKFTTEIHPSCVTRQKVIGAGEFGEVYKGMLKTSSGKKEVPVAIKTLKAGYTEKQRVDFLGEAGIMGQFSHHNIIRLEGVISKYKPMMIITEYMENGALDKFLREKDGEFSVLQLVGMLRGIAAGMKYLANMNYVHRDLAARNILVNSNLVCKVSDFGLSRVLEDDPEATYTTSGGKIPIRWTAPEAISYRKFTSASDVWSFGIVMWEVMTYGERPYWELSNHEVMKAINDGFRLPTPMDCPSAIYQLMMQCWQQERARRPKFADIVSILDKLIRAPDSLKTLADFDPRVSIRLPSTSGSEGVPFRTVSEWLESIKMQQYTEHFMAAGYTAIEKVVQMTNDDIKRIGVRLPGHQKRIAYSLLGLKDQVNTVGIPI
The target is the same in assay [7]. Conditions: at 10 µM.
Assay [8] concerns the target T4, Ephrin type-A receptor 3 (Homo sapiens) (UniProt P29320).
T4 sequence (whole entry): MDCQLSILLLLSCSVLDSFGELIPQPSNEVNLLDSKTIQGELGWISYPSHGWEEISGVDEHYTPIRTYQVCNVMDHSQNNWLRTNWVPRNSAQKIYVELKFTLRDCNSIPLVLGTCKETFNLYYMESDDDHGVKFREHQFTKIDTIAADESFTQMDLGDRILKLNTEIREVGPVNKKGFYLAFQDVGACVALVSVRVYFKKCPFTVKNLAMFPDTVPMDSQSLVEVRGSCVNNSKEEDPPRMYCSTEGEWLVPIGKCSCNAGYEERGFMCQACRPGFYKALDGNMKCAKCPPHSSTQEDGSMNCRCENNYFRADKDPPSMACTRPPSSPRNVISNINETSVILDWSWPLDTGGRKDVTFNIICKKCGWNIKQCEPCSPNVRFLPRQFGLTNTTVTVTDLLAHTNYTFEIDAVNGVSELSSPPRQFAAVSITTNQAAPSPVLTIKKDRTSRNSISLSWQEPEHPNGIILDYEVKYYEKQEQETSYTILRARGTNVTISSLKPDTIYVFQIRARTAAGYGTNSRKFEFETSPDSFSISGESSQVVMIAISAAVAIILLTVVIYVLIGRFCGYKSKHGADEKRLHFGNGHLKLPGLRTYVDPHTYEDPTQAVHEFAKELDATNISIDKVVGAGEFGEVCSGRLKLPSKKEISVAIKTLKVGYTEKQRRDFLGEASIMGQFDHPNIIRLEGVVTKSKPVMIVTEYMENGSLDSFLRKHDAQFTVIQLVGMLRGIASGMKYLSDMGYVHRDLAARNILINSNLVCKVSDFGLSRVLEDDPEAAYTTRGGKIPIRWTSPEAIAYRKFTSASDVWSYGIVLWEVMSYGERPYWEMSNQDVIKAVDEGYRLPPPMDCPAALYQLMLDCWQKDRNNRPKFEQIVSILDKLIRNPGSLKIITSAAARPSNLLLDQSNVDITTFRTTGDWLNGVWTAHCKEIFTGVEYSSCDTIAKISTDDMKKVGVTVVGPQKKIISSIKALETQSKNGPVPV
As to conditions: at 1 µM.

For assay [9], the target named is T4, Ephrin type-A receptor 3 (Homo sapiens). As to conditions: at 10 µM.
Assay [10] has as its target Ephrin type-A receptor 4 (Homo sapiens) (UniProt P54764). As to conditions: at 1 µM.
Assay [11] has the same target. Conditions: at 10 µM.
For assay [12], the target named is Ephrin type-A receptor 5 (Homo sapiens) (UniProt P54756). Conditions: at 1 µM.
Sequence of Ephrin type-A receptor 5 (Homo sapiens) (P54756 whole entry): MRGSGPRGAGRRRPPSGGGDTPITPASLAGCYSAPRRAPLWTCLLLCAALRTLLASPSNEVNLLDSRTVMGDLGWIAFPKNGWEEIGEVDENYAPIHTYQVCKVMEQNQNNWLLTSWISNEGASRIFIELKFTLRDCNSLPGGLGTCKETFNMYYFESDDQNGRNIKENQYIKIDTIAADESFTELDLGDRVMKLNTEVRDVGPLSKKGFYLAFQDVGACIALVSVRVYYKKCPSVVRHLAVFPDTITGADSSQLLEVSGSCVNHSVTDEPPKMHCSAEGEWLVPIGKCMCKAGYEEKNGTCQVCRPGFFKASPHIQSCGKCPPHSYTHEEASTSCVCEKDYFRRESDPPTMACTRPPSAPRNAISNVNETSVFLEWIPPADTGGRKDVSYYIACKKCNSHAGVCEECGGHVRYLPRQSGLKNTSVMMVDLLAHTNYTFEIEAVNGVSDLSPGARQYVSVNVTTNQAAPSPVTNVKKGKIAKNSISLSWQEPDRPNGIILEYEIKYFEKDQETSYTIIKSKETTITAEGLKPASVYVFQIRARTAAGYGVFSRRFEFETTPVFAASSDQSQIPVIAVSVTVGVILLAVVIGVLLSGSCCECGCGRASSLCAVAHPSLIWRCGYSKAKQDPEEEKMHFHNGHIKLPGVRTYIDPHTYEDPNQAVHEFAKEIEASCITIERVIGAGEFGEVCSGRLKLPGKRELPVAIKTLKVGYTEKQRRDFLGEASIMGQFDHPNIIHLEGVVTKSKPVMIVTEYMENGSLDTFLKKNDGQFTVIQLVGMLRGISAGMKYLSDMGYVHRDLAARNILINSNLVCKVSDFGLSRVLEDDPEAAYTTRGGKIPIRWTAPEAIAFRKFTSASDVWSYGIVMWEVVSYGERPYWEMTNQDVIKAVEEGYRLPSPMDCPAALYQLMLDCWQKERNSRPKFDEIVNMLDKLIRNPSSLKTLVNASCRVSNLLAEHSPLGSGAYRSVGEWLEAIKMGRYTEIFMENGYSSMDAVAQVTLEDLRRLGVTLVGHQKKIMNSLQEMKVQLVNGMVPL
The target is the same in assay [13]. Conditions: at 10 µM.
For assay [14], the target named is Ephrin type-A receptor 7 (Homo sapiens) (UniProt Q15375). Conditions: at 1 µM.
Sequence of Ephrin type-A receptor 7 (Homo sapiens) (Q15375 28-998 limits assumed): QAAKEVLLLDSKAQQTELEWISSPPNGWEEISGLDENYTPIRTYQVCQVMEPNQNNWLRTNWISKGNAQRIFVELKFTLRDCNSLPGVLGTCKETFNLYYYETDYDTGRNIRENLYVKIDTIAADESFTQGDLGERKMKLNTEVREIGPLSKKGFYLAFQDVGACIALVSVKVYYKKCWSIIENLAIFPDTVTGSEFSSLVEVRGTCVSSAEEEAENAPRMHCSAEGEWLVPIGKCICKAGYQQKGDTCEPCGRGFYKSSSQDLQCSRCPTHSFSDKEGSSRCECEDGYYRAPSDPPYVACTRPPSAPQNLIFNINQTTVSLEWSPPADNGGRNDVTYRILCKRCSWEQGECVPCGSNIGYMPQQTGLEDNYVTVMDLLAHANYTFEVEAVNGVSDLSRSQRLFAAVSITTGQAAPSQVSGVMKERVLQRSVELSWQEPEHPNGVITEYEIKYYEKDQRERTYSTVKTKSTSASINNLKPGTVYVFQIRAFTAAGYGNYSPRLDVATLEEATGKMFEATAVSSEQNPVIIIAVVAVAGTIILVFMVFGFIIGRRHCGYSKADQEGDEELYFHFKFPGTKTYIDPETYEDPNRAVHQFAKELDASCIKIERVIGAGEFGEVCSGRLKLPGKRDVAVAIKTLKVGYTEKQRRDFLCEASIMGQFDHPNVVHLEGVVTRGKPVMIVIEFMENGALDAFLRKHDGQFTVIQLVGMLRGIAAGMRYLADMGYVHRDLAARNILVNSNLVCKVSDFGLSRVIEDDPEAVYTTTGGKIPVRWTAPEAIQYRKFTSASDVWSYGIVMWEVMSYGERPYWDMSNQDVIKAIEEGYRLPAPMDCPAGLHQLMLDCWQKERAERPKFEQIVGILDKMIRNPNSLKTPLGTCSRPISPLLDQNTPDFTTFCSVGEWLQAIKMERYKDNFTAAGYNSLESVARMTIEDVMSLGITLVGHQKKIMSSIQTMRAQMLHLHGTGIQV
For assay [15] the target is unchanged. As to conditions: at 10 µM.
For assay [16], the target named is T5, Ephrin type-A receptor 8 (Homo sapiens) (UniProt P29322).
T5 sequence (whole entry): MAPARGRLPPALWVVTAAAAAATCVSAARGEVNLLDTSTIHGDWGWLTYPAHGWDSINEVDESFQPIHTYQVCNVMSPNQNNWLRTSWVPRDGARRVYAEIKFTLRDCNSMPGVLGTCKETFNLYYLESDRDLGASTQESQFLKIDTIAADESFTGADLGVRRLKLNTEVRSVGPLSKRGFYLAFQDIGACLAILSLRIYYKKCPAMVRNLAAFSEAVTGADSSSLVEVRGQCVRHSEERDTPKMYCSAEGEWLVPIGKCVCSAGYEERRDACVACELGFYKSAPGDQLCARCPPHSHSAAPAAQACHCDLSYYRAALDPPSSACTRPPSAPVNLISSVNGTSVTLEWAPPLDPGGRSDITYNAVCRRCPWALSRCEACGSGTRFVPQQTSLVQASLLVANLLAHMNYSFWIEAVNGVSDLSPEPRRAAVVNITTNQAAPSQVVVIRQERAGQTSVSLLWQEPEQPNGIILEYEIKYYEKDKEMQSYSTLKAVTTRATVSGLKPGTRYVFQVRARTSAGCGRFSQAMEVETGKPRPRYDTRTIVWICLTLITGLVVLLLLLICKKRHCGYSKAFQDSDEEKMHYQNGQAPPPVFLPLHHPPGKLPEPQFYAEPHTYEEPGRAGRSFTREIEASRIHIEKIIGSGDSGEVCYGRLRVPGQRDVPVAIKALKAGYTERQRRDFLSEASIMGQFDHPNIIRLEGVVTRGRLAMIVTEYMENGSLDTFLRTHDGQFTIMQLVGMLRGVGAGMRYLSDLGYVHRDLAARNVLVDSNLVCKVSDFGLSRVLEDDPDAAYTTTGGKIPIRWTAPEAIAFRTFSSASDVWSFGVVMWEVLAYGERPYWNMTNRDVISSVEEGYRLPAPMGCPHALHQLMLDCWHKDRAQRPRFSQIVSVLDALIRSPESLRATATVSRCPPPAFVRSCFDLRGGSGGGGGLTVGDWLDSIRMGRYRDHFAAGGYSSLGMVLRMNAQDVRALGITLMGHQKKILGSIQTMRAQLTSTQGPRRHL
As to conditions: at 1 µM.

The target of assay [17] is T5, Ephrin type-A receptor 8 (Homo sapiens). As to conditions: at 10 µM.
Assay [18] deals with T6, Ephrin type-B receptor 1 (Homo sapiens) (UniProt P54762).
T6 sequence (whole entry): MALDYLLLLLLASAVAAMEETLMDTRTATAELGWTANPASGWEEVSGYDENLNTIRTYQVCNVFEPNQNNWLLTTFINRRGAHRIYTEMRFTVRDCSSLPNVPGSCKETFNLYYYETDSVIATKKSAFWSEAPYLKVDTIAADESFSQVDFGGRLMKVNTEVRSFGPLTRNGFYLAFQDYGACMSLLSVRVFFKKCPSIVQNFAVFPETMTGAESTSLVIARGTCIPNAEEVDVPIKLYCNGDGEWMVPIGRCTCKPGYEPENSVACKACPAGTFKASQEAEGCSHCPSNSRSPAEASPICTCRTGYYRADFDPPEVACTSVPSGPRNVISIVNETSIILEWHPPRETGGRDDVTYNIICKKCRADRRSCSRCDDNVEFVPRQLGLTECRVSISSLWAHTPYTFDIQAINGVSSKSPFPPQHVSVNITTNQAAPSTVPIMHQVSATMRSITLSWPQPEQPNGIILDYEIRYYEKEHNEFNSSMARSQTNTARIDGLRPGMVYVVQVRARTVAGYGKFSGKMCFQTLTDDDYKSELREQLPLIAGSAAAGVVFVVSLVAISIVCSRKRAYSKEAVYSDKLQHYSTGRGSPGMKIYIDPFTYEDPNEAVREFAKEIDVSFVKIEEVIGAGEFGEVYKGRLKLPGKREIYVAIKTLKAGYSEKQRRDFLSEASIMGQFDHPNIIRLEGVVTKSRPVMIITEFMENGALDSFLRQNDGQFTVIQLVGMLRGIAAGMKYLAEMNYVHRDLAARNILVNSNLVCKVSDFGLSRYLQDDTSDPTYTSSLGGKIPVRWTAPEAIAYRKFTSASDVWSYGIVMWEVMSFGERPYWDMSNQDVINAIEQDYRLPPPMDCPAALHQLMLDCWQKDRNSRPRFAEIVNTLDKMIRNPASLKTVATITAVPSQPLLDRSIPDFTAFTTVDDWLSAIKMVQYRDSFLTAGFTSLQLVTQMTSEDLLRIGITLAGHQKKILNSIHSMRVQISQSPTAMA
As to conditions: at 1 µM.

Sequence of Ephrin type-A receptor 4 (Homo sapiens) (P54764 whole entry): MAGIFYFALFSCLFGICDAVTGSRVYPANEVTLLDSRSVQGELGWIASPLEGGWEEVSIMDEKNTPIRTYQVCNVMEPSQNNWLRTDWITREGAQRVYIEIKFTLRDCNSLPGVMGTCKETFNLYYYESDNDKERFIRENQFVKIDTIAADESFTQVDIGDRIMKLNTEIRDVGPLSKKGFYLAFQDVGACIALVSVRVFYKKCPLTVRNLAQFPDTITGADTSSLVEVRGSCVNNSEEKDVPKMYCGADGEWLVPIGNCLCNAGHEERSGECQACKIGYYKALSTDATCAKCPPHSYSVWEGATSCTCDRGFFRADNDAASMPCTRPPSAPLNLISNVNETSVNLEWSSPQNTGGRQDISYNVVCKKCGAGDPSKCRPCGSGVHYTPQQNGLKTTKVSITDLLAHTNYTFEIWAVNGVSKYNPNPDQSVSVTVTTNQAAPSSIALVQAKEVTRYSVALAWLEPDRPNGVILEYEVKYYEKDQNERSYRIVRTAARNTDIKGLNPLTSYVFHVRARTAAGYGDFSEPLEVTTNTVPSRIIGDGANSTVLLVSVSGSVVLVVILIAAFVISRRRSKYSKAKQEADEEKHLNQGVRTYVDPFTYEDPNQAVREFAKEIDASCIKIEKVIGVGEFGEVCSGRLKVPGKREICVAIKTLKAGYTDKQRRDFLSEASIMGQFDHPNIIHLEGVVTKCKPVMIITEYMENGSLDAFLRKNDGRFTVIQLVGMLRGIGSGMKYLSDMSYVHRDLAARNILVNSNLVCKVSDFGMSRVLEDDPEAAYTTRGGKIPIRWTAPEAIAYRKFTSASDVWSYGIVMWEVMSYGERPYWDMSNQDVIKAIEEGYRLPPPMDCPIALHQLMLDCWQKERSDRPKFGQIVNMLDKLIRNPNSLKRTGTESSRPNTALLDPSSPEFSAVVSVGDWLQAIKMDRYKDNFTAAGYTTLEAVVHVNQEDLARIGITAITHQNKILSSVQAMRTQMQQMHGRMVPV

`c1ccc2c(-c3ccncc3)c[nH]c2c1`: the residual activity worked out at 60% in [1]; 77% in [2]; 21% in [3]; 87% in [4]; 69% in assay [5]; 104% in assay [6]. In addition, the residual activity in assay [7] was determined as 92%; in [8] it was 106%; in assay [9], 92%; in assay [10] it was 109%; in assay [11] it was 98%; in [12], 102%. The residual activity in assay [13] came to 111%; in assay [14], 99%; in assay [15] it was 84%; in [16], 96%; in assay [17], 92%; in assay [18], 108%.
As to `Oc1c2ccccc2c2c3c(cccc13)N=N2`, the residual activity in [1] was 2%; in assay [2], 4%; in assay [3], -5%; in assay [4], 67%; in assay [5] it was 42%; in assay [6], 88%. Further, the residual activity came out at 60% in assay [7]; 75% in [8]; 48% in assay [9]; 105% in assay [10]; 106% in assay [11]; 115% in [12]. For the same molecule, the residual activity in [13] came to 63%; in assay [14], 80%; in assay [15], 41%; in [16], 92%; in [17], 76%; in [18], 91%.
`Nc1cccc(-c2cc3c(Oc4cccc(O)c4)ncnc3[nH]2)c1`: the residual activity in assay [1] is 32%; in assay [2], 89%; in assay [3] it was 62%; in assay [4], 2%; in assay [5], -1%; in assay [6], 30%. Moreover, the residual activity in [7] was found to be 2%; in assay [8] it was 4%; in assay [9], 0%; in assay [10] it was 48%; in assay [11] it was 4%; in [12] it was 24%. For the same molecule, the residual activity turned out to be 2% in assay [13]; 64% in assay [14]; 15% in assay [15]; 30% in assay [16]; 6% in assay [17]; 7% in assay [18].
For `CNc1cc2c(Nc3cccc(Br)c3)ncnc2cn1`, the residual activity came to 11% in assay [1]; 90% in assay [2]; 86% in assay [3]; 72% in [4]; 59% in assay [5]; 94% in assay [6]. The residual activity is 75% in assay [7]; 93% in assay [8]; 78% in [9]; 105% in assay [10]; 95% in assay [11]; 103% in assay [12]. Moreover, the residual activity in assay [13] stood at 92%; in [14], 90%; in assay [15] it was 54%; in [16] it was 98%; in [17], 69%; in [18], 93%.

As usually defined, the residual activity is the signal under treatment as a percentage of the control signal.
